Measured values: PubChem BioAssay (EPA / NIEHS)
Several values for one entry are separate records, joined by “and”; a condition that tells them apart may be missing. Equal entries are not always repeated. Results filed as inconclusive are left out. Where a structure was tested more than once in an assay, its records may differ in their call. Activity calls are given as the source filed them. Rule for the calls, unless noted: active = hit-call score of the fitted dose curve at least 0.9, where 1 is the maximum; inactive = score below 0.9.

How the values were obtained:
[1] = read-out: Macrophage colony-stimulating factor (MCSF), CSF1 (gene 1435); assay: BSK_LPS_MCSF: BioMAP Diversity Plus: LPS Assay for Macrophage colony-stimulating factor (MCSF) Biomarker Activity (AID 2283083); conditions: primary human HUVEC with PBMC; actives raise or lower the signal
Outline: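 Bidirectional fit versus DMSO of ELISA-measured M-CSF in co-cultured human umbilical vein endothelial cells and PBMC, sampled 24 h after dosing.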

[2] = read-out: Tissue Factor, F3 (gene 2152); assay: BSK_LPS_TissueFactor: BioMAP Diversity Plus: LPS Assay for Tissue Factor Biomarker Activity (AID 2283084); conditions: primary human HUVEC with PBMC; actives raise or lower the signal
Outline: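 Read-out: CD142 ELISA, 24 h. System: LPS-driven human endothelial/PBMC co-culture. Analysis: up- or down-signal fitted against DMSO.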

[3] = read-out: Tumor necrosis factor (Homo sapiens) (UniProt P01375); assay: BSK_LPS_TNFa: BioMAP Diversity Plus: LPS Assay for Tumour Necrosis Factor alpha (TNFa) Biomarker Activity (AID 2283085); conditions: primary human HUVEC with PBMC; actives raise or lower the signal;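 for AC50: TNFa protein level quantified by ELISA in the co-culture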
Outline: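 TNFa was quantified by ELISA in LPS-activated co-cultures of human endothelial cells and PBMC, 24 h post-dosing. Both increases and decreases versus DMSO were fitted.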

[4] = read-out: Vascular cell adhesion molecule 1 (VCAM1), VCAM1 (gene 7412); assay: BSK_LPS_VCAM1: BioMAP Diversity Plus: LPS Assay for Vascular cell adhesion molecule 1 (VCAM1) Biomarker Activity (AID 2283086); conditions: primary human HUVEC with PBMC; actives raise or lower the signal
Outline: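 VCAM-1 quantified by ELISA in an LPS-activated co-culture of human endothelial cells and peripheral blood mononuclear cells, read 24 h post-treatment. Fitted in both directions versus DMSO; parallel SRB staining flags overt cytotoxicity.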

CD38, CD38 (gene 952) = assay: BSK_SAg_CD38: BioMAP Diversity Plus: SAg Assay for CD38 Biomarker Activity (AID 2283087); conditions: primary human HUVEC with PBMC; actives raise or lower the signal
Outline: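 CD38 quantified by ELISA (fluorescence) in a superantigen-activated endothelial cell–PBMC co-culture at 24 h post-dose. Activity fitted in both directions relative to DMSO; parallel SRB and Alamar Blue cytotoxicity read-outs.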

CD40, CD40 (gene 958) = assay: BSK_SAg_CD40: BioMAP Diversity Plus: SAg Assay for CD40 Biomarker Activity (AID 2283088); conditions: primary human HUVEC with PBMC; actives raise or lower the signal
Outline: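 Endpoint derived by fitting increases or decreases versus DMSO controls. CD40 is detected by fluorescence ELISA in a human vascular co-culture of endothelium and PBMC at 24 h.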

CD69, CD69 (gene 969) = assay: BSK_SAg_CD69: BioMAP Diversity Plus: SAg Assay for CD69 Biomarker Activity (AID 2283089); conditions: primary human HUVEC with PBMC; actives raise or lower the signal;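 for AC50: cell surface CD69 protein quantified by ELISA with fluorescence detection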
Outline: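 Values derive from bidirectional fitting relative to DMSO vehicle. Cells: umbilical vein endothelium plus peripheral blood mononuclear cells, treated 24 h before fluorescent ELISA for CD69.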

[5] = read-out: Monocyte Chemoattractant Protein-1 (MCP1), CCL2 (gene 6347); assay: BSK_SAg_MCP1: BioMAP Diversity Plus: SAg Assay for Monocyte Chemoattractant Protein-1 (MCP1) Biomarker Activity (AID 2283090); conditions: primary human HUVEC with PBMC; actives raise or lower the signal
Outline: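 Values derive from bidirectional fitting of ELISA-measured MCP1 against DMSO controls. Readings were taken 24 h after dosing human vascular endothelial cells co-cultured with peripheral blood mononuclear cells under superantigen stimulation.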

[6] = read-out: E-selectin (Homo sapiens) (UniProt P16581); assay: BSK_SAg_Eselectin: BioMAP Diversity Plus: SAg Assay for Eselectin Biomarker Activity (AID 2283091); conditions: primary human HUVEC with PBMC; actives raise or lower the signal
Outline: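 Endpoint values derive from bidirectional fitting relative to DMSO, using ELISA-measured E-selectin in a human vascular co-culture (umbilical vein endothelium plus PBMC) sampled 24 h after dosing.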

[7] = read-out: Monokine induced gamma interferon (MIG), CXCL9 (gene 4283); assay: BSK_SAg_MIG: BioMAP Diversity Plus: SAg Assay for Monokine induced gamma interferon (MIG) Biomarker Activity (AID 2283092); conditions: primary human HUVEC with PBMC; actives raise or lower the signal
Outline: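 Values reflect bidirectional fitting of ELISA-measured MIG against DMSO vehicle, taken 24 h after dosing of a co-culture of human umbilical vein endothelial cells and peripheral blood mononuclear cells.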

[8] = BSK_SAg_PBMCCytotoxicity: PBMC Cytotoxicity Assessment in the BioMAP Diversity Plus: SAg Assay (AID 2283093); conditions: primary human HUVEC with PBMC;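 note: PBMC viability measured as Alamar Blue reduction fluorescence at 546/580 nm; fitted both ways against DMSO so a hit may be loss or gain of signal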;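 for AC50: PBMC superantigen activated with SEB plus TSST-1 one hour after compound addition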
Outline: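 Alamar Blue reduction (6 h, 546/580 nm) reports PBMC cytotoxicity after 90 h superantigen activation (SEB, TSST-1; 20 ng/mL final each) with 1 h compound pre-treatment. Gain or loss of signal fitted versus DMSO.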

[9] = read-out: Interleukin-8 (IL8), CXCL8 (gene 3576); assay: BSK_SAg_IL8: BioMAP Diversity Plus: SAg Assay for Interleukin-8 (IL8) Biomarker Activity (AID 2283094); conditions: primary human HUVEC with PBMC; actives raise or lower the signal
Outline: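 ELISA readout of IL-8 from a superantigen-activated endothelial/PBMC primary human co-culture, taken 24 h post-dosing and fitted in both directions against DMSO; parallel SRB total-protein staining flags overt cytotoxicity.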

[10] = BSK_SAg_Proliferation: Cell Proliferation Assessment in the BioMAP Diversity Plus: SAg Assay (AID 2283095); conditions: primary human HUVEC with PBMC;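 note: relative cell number as total protein by SRB absorbance in sub-confluent culture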
Outline: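 Relative cell number in the endothelial cell/PBMC co-culture was quantified at 96 h by SRB staining (0.1% SRB, 10% TCA fixation, read at 560 nm). Curves were fitted in both directions relative to DMSO baseline.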

[11] = BSK_SAg_SRB: Viability Assessment in the BioMAP Diversity Plus: SAg Assay (AID 2283096); conditions: primary human HUVEC with PBMC;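 note: cells read one day after compound addition; hits may be either gain or loss of signal compared with DMSO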
Outline: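 This overt-cytotoxicity endpoint quantifies protein in human endothelial/PBMC co-cultures at 24 h using SRB absorbance (560 nm) after trichloroacetic acid fixation. Values reflect signal change from the DMSO negative control, fitted bidirectionally.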

[12] = target: human CYP2C9, CYP2C9 (gene 1559) (UniProt P11712); assay: NVS_ADME_hCYP2C9: NovaScreen (NVS) CYP450-related Enzyme Activity (ADME) Assay for human CYP2C9 (AID 2283108; active = hit-call score of the fitted dose curve at least 0.9, where 1 is the maximum)
Outline: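 Cell-free assay of recombinant human CYP2C9 produced in Sf9 cells, with enzyme activity read by fluorescence intensity 0.75 h after compound addition. Loss of signal versus an acetonitrile negative control indicates inhibition. Primary screen used 10 uM in duplicate; actives were retested in concentration series.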

Measured: AC50

Chain of E-selectin (Homo sapiens) (P16581 whole entry, looked up): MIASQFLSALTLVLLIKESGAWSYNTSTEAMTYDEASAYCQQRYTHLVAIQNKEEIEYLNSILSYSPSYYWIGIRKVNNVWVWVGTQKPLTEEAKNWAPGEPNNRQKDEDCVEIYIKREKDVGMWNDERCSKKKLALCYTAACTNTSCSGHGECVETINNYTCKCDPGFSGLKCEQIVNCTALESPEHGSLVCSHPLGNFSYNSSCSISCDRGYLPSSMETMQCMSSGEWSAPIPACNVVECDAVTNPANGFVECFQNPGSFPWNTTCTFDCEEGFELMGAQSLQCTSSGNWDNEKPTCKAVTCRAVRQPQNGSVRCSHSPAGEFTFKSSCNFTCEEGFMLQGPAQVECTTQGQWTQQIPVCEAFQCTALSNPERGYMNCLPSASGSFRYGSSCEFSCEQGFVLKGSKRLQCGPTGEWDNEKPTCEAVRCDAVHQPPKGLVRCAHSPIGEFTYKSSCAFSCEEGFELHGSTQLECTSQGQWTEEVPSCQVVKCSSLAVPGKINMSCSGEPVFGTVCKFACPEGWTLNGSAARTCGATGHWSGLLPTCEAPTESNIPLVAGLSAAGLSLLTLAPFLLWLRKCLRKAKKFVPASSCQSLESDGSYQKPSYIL
Chain of Tumor necrosis factor (Homo sapiens) (P01375 whole entry, looked up): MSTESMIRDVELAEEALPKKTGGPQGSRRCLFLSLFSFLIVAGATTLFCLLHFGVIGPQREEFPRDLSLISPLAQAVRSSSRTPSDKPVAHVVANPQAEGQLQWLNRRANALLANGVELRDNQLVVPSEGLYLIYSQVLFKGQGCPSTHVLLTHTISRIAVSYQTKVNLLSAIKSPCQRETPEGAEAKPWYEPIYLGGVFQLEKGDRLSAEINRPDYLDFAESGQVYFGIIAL
Chain of human CYP2C9, CYP2C9 (gene 1559) (P11712 whole entry, looked up): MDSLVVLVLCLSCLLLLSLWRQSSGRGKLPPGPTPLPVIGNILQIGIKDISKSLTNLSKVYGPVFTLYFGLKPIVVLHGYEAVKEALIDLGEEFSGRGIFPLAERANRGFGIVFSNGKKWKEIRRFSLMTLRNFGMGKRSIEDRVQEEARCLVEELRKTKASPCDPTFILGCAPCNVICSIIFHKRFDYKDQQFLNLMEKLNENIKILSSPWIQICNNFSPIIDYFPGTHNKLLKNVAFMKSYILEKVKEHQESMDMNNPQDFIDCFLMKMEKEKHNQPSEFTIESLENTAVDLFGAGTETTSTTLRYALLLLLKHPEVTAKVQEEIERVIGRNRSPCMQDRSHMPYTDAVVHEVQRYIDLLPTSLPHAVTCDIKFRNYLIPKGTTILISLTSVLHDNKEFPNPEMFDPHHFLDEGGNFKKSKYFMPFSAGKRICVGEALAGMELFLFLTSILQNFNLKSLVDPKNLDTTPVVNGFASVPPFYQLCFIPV

Oc1ccc(Cc2ccccc2O)cc1
not listed: [12]
inactive: all other assays above

OCC(F)(F)C(F)(F)C(F)(F)C(F)(F)C(F)(F)C(F)(F)C(F)(F)C(F)(F)C(F)(F)C(F)(F)C(F)(F)F
inactive: [1] | [2] | [3] | CD38, CD38 (gene 952) | CD40, CD40 (gene 958) | CD69, CD69 (gene 969) | [5] | [6] | [7] | [9] | [11]
active: [1] 417 nM | [3] 1.01 µM | CD38, CD38 (gene 952) 6.23 nM | [8] 115 nM and 64.1 nM

C=CC(=O)OCCC(F)(F)C(F)(F)C(F)(F)C(F)(F)C(F)(F)C(F)(F)C(F)(F)C(F)(F)F
not listed: CD69, CD69 (gene 969) | [10] | [12]
inactive: all other assays above

CCC(C)c1ccccc1O (stereo not drawn)
not listed: CD69, CD69 (gene 969) | [10] | [12]
inactive: all other assays above

O=C(CC(=O)C(F)(F)C(F)(F)C(F)(F)F)c1cccs1
inactive: [1] | [2] | [3]
active: [1] 30000 nM | [2] 10.4 µM | [3] 15.2 µM | CD38, CD38 (gene 952) 23.1 µM and 28.6 µM | CD40, CD40 (gene 958) 17 µM and 16.2 µM | CD69, CD69 (gene 969) 17.6 µM and 30 µM | [5] 37.4 µM and 41.6 µM | [6] 30 µM and 43.1 µM | [7] 48.3 µM and 53.4 µM | [8] 44.8 µM and 43.6 µM | [9] 3.52 µM and 10.7 µM | [11] 29.9 µM and 48.5 µM

CCCCC(CC)C(=O)O (stereo not drawn)
not listed: [10] | [12]
inactive: all other assays above

Cc1ccc(N=Nc2c(O)ccc3ccccc23)c(C)c1
active: [2] 7.3 µM | [8] 4.15 µM
not listed: CD69, CD69 (gene 969) | [10] | [12]
inactive: all other assays above

O=C(O)C(F)(F)OC(F)(F)C(F)(F)OC(F)(F)C(F)(F)OC(F)(F)C(F)(F)C(F)(F)C(F)(F)F
active: [1] 55.1 µM and 44.7 µM | [2] 54.8 µM and 30 µM | [3] 50 µM and 46.4 µM | CD38, CD38 (gene 952) 45.5 µM and 47.5 µM | CD40, CD40 (gene 958) 43.7 µM and 45.3 µM | CD69, CD69 (gene 969) 42.8 µM and 32 µM | [5] 48.8 µM and 47.2 µM | [6] 45.4 µM and 49.9 µM | [7] 49.2 µM and 53.4 µM | [8] 44.5 µM and 45.8 µM | [9] 30 µM and 24.7 µM | [11] 51.5 µM and 53.1 µM

CC1=NN(c2ccccc2)C(=O)C1
active: [12] 3.06 µM
not listed: CD69, CD69 (gene 969) | [10]
inactive: all other assays above

O=C(NO)c1ccccc1
not listed: [4] | [10] | [12]
inactive: all other assays above

C=CC(C)(CCC=C(C)C)OC(C)=O (stereo not drawn)
not listed: CD69, CD69 (gene 969) | [10] | [12]
inactive: all other assays above

O=C1c2ccc(O)c(O)c2C(=O)c2c(O)ccc(O)c21
not listed: [10] | [12]
inactive: all other assays above

O=P(O)(O)CCC(F)(F)C(F)(F)C(F)(F)C(F)(F)C(F)(F)C(F)(F)F
active: [2] 5.95 µM
inactive: [1] | [2] | [3] | [4] | CD38, CD38 (gene 952) | CD40, CD40 (gene 958) | [5] | [6] | [7] | [8] | [9] | [11]
